Experimental data as given in PubChem BioAssay (NCI).
This is part of a sample that, as a whole, favours compounds with a hit. Of some 79,000 tested, about 15% had one in any assay. The source made the active and inactive calls. Rule as the data show it: active = growth inhibition above about 70%; inactive = the rest.

Columns and labels:
[1] = NCI Yeast Anticancer Drug Screen. Data for the rad52 strain (AID 147);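 also: 0% = growth of vehicle-treated control cultures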; conditions: S. cerevisiae rad52 mutant growth inhibition, stronger effect = higher value
Method in brief: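 Compounds are applied to a genetically defined yeast strain lacking normal DNA damage repair, and inhibition of growth is expressed relative to cultures given vehicle only.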

[2] = NCI Yeast Anticancer Drug Screen. Data for the mgt1 strain (AID 153); conditions: S. cerevisiae mgt1 mutant growth inhibition, stronger effect = higher value
Method in brief: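 Strain: mgt1 yeast, one of a set carrying defined DNA damage repair or cell cycle control alterations. Compound-treated growth compared with vehicle.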

[3] = NCI Yeast Anticancer Drug Screen. Data for the rad50 strain (AID 155);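 also: 0% = growth of vehicle-only cultures of the same strain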; conditions: S. cerevisiae rad50 strain growth inhibition, stronger effect = higher value
Method in brief: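 Inhibition values express reduced yeast growth in compound-treated cultures relative to vehicle-treated controls.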

[4] = NCI Yeast Anticancer Drug Screen. Data for the mec2-1 strain (AID 157); conditions: S. cerevisiae mec2-1 strain, stronger effect = higher value
Method in brief: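 Strain: mec2-1 (DNA repair/cell cycle alteration). Compound exposure, then growth measured; inhibition expressed relative to vehicle.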

[5] = NCI Yeast Anticancer Drug Screen. Data for the rad14 strain (AID 159);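 also: 0% = growth of vehicle-treated control cultures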; conditions: S. cerevisiae rad14 strain growth inhibition, stronger effect = higher value
Method in brief: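 A mutant yeast strain defective in DNA damage repair is treated with compound; inhibition of its growth is scored against untreated, vehicle-exposed cultures.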

[6] = NCI Yeast Anticancer Drug Screen. Data for the sgs1 mgt1 strain (AID 161);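 also: 0% = growth of cultures given vehicle only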; conditions: S. cerevisiae sgs1 mgt1 strain, stronger effect = higher value
Method in brief: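 Read-out: growth inhibition vs vehicle controls. Cells: mutant yeast strain deficient in DNA damage repair.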

[7] = NCI Yeast Anticancer Drug Screen. Data for the CLN2oe strain (AID 163);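 also: 0% = growth of vehicle-only control cultures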; conditions: S. cerevisiae CLN2oe strain, stronger effect = higher value
Method in brief: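 Growth of a genetically modified yeast strain is measured after compound exposure and compared with cultures given vehicle alone.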

[8] = NCI Yeast Anticancer Drug Screen. Data for the cln2 rad14 strain (AID 165);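 also: 0% = growth equal to vehicle treated cultures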; conditions: S. cerevisiae cln2 rad14 strain, stronger effect = higher value
Method in brief: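 Compounds are applied to the cln2 rad14 yeast strain, and growth is then compared with that of vehicle-treated cultures to give inhibition.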

[9] = NCI Yeast Anticancer Drug Screen. Data for the bub3 strain (AID 167); conditions: S. cerevisiae bub3 mutant strain, stronger effect = higher value
Method in brief: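 Steps: expose the mutant yeast strain to compound; grow alongside vehicle-treated cultures; measure growth; express inhibition against the vehicle cultures.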

[10] = NCI Yeast Anticancer Drug Screen. Data for the wt2 strain (AID 169);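 also: 0% = growth of vehicle-treated yeast cultures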; conditions: S. cerevisiae wt2 strain growth inhibition, stronger effect = higher value
Method in brief: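 This strain belongs to a panel of yeast strains with defined genetic alterations in DNA damage repair or cell cycle control. Compounds are applied, and growth inhibition is measured against vehicle-treated cultures.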

[11] = NCI Yeast Anticancer Drug Screen. Data for the mlh1 strain (AID 171);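 also: 0% = growth of vehicle-treated control cultures of the same strain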; conditions: S. cerevisiae mlh1 strain growth inhibition, stronger effect = higher value
Method in brief: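 Growth of the mutant yeast strain after compound exposure, expressed as inhibition relative to vehicle-only controls.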

[12] = NCI Yeast Anticancer Drug Screen. Data for the mlh1 rad18 strain (AID 175); conditions: S. cerevisiae mlh1 rad18 strain growth inhibition, stronger effect = higher value
Method in brief: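 Read-out is yeast growth inhibition, calculated against vehicle-only controls. The compound was applied to a strain engineered with DNA damage repair alterations.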

[13] = NCI Yeast Anticancer Drug Screen. Data for the rad18 strain (AID 177); conditions: S. cerevisiae rad18 mutant growth inhibition, stronger effect = higher value
Method in brief: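 Growth of the mutant yeast strain after compound exposure, normalised to vehicle-only cultures.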

[14] = NCI Yeast Anticancer Drug Screen. Data for the wt1 strain (AID 149);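 also: 0% = growth of vehicle-treated wt1 cultures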; conditions: S. cerevisiae wt1 strain (SPY 50644) growth inhibition, stronger effect = higher value
Method in brief: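 Compounds are added to wt1 yeast cultures. Growth is then measured. Inhibition is expressed relative to vehicle-treated controls.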

[15] = NCI Yeast Anticancer Drug Screen. Data for the rad50EPP+ strain (AID 151);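 also: 0% = growth of vehicle-treated control cultures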; conditions: S. cerevisiae rad50 mutant strain, stronger effect = higher value
Method in brief: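 Compounds were applied to the rad50EPP+ yeast strain, which bears a defined DNA repair alteration, and growth inhibition was determined relative to vehicle-treated cultures.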

[16] = NCI Yeast Anticancer Drug Screen. Data for the sgs1 strain (AID 173);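 also: 0% = growth of vehicle-only control cultures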; conditions: S. cerevisiae sgs1 mutant, stronger effect = higher value
Method in brief: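 Growth of a yeast strain bearing a defined genetic alteration is measured after compound treatment. Inhibition is expressed relative to vehicle-only controls.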

[17] = at 5.0 µM (retest, dose inferred, filed as 0.5)
[18] = at 50.0 µM (retest, dose inferred, filed as 5.0)

Measured: growth inhibition

CS(=O)(=O)OCCN(CCOS(C)(=O)=O)c1ccc(C=O)cc1
active: [1]; at 33.0 µM 83% | [1]; at 100.0 µM 91% | [2]; at 100.0 µM 78% | [3]; at 33.0 µM 80% | [3]; [18] 84% | [3]; at 50.0 µM 79.3% | [3]; at 100.0 µM 92% | [4]; at 33.0 µM 75% | [4]; [18] 88% | [4]; at 50.0 µM 83.6% | [4]; at 100.0 µM 90% | [5]; at 33.0 µM 82% | [5]; at 100.0 µM 91% | [6]; [18] 80% | [6]; at 50.0 µM 79.4% | [8]; [18] 74% | [9]; at 50.0 µM 73.2% | [9]; at 100.0 µM 72% | [10]; at 100.0 µM 85% | [11]; at 100.0 µM 82% | [12]; [17] 76% | [12]; [18] 95% | [12]; at 50.0 µM 91% | [13]; at 1.2 µM 85% | [13]; at 3.7 µM 92% | [13]; at 11.0 µM 95% | [13]; at 33.0 µM 96% | [13]; at 100.0 µM 96%
inactive: [1]; at 1.2 µM 11% | [1]; at 3.7 µM 33% | [1]; at 11.0 µM 62% | [2]; at 1.2 µM 5% | [2]; at 3.7 µM 13% | [2]; at 11.0 µM 32% | [2]; at 33.0 µM 58% | [3]; at 1.2 µM 16% | [3]; at 3.7 µM 34% | [3]; [17] 33% | [3]; at 11.0 µM 60% | [4]; at 1.2 µM 8% | [4]; at 3.7 µM 20% | [4]; [17] 29% | [4]; at 11.0 µM 43% | [5]; at 1.2 µM 22% | [5]; at 3.7 µM 36% | [5]; at 11.0 µM 63% | [6]; [17] 26% | [7]; at 1.2 µM -10% | [7]; at 3.7 µM -1% | [7]; at 11.0 µM 15% | [7]; at 33.0 µM 35% | [7]; at 100.0 µM 65% | [8]; [17] 8% | [8]; at 50.0 µM 65.2% | [9]; at 1.2 µM -6% | [9]; at 3.7 µM -3% | [9]; [17] -8% | [9]; at 11.0 µM 10% | [9]; at 33.0 µM 38% | [9]; [18] 37% | [10]; at 1.2 µM -1% | [10]; at 3.7 µM 12% | [10]; at 11.0 µM 18% | [10]; at 33.0 µM 43% | [11]; at 1.2 µM 2% | [11]; at 3.7 µM 11% | [11]; at 11.0 µM 25% | [11]; at 33.0 µM 53%

O=[N+]([O-])c1cc([As](Br)c2ccc(O)c([N+](=O)[O-])c2)ccc1O
active: [14]; at 3.7 µM 70% | [14]; at 11.0 µM 99% | [14]; at 33.0 µM 98% | [14]; at 100.0 µM 98% | [15]; at 33.0 µM 74% | [15]; at 100.0 µM 99% | [2]; at 3.7 µM 88% | [2]; at 11.0 µM 100% | [2]; at 33.0 µM 99% | [2]; at 100.0 µM 99% | [3]; at 3.7 µM 89% | [3]; [17] 99% | [3]; at 11.0 µM 99% | [3]; at 33.0 µM 99% | [3]; [18] 99% | [3]; at 50.0 µM 99.5% | [3]; at 100.0 µM 98% | [4]; at 3.7 µM 93% | [4]; [17] 99% | [4]; at 11.0 µM 99% | [4]; at 33.0 µM 100% | [4]; [18] 99% | [4]; at 50.0 µM 99.8% | [4]; at 100.0 µM 100% | [5]; at 11.0 µM 100% | [5]; at 33.0 µM 100% | [5]; at 100.0 µM 99% | [6]; [17] 99% | [6]; [18] 99% | [6]; at 50.0 µM 99.5% | [7]; at 11.0 µM 93% | [7]; at 33.0 µM 98% | [7]; at 100.0 µM 98% | [8]; [17] 98% | [8]; [18] 99% | [8]; at 50.0 µM 99.5% | [9]; at 1.2 µM 97% | [9]; at 3.7 µM 98% | [9]; [17] 93% | [9]; at 11.0 µM 97% | [9]; at 33.0 µM 98% | [9]; [18] 99% | [9]; at 50.0 µM 99.5% | [9]; at 100.0 µM 99% | [10]; at 3.7 µM 94% | [10]; at 11.0 µM 99% | [10]; at 33.0 µM 99% | [10]; at 100.0 µM 99% | [11]; at 3.7 µM 75% | [11]; at 11.0 µM 99% | [11]; at 33.0 µM 100% | [11]; at 100.0 µM 100% | [16]; at 3.7 µM 90% | [16]; at 11.0 µM 99% | [16]; at 33.0 µM 99% | [16]; at 100.0 µM 99% | [12]; [17] 99% | [12]; [18] 99% | [12]; at 50.0 µM 99.8% | [13]; at 3.7 µM 85% | [13]; at 11.0 µM 99% | [13]; at 33.0 µM 99% | [13]; at 100.0 µM 98%
inactive: [14]; at 1.2 µM 10% | [15]; at 1.2 µM 0% | [15]; at 3.7 µM 3% | [15]; at 11.0 µM 26% | [2]; at 1.2 µM 28% | [3]; at 1.2 µM 28% | [4]; at 1.2 µM 60% | [5]; at 1.2 µM 31% | [5]; at 3.7 µM 69% | [7]; at 1.2 µM 16% | [7]; at 3.7 µM 22% | [10]; at 1.2 µM 12% | [11]; at 1.2 µM 31% | [16]; at 1.2 µM 33% | [13]; at 1.2 µM 26%
